Assay results as given in PubChem BioAssay AID493194 (Broad Institute, 2011).
Results with a measured potency or affinity are listed apart. Inconclusive results are not listed. Calls of active or inactive are those of the source.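 How the source made its calls: active means a valid curve of falling signal whose half-effect concentration is at most ten times the top tested dose; inconclusive means flat curve at 30 to 70% inhibition, or poor fit; inactive means signal rise, flat within 30%, or potency beyond limit.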

molecular target: Scavenger receptor class B member 1 (Mus musculus) (UniProt Q61009); assay: inhibitors of SR-BI mediated HDL lipid uptake, dose response, ldlA[mSR-BI] cells, fluorescence, cherry pick (AID 493194); conditions: CHO ldlA[mSR-BI] DiI-HDL uptake fluorescence, 3 h; series mostly up to 35 µM;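 further: CHO cells lacking LDL receptor and overexpressing mouse SR-BI; cellular uptake of fluorescently labeled HDL measured as cell fluorescence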
Sequence (Q61009 whole entry, looked up): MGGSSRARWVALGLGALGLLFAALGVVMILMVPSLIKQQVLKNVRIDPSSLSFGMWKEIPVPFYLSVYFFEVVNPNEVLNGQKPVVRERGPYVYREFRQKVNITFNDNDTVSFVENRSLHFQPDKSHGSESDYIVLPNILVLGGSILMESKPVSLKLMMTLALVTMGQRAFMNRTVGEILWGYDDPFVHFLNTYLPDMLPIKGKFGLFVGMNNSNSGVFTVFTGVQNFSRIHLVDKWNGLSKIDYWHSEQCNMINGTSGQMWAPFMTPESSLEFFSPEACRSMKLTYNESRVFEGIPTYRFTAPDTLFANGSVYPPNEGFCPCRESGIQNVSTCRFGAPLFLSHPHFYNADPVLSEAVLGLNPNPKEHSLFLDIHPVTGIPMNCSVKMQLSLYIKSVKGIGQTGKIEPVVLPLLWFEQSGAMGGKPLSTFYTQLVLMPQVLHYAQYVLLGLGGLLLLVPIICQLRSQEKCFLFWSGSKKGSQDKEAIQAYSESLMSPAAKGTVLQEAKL

SMILES | outcome
O=c1cccc2n1CC1CC2CN(S(=O)(=O)c2cc(Cl)ccc2Cl)C1 (configuration not stated) | inactive
CCCCCCn1c(=O)c(C(=O)Nc2cnccn2)c(O)c2ccccc21 | inactive
COc1ccc(NC(=O)C2C3CCC(O3)C2C(=O)O)c(OC)c1 (configuration not stated) | inactive
O=S1(=O)N(CCN2CC=C(c3c[nH]c4cc(F)ccc34)CC2)c2cccc3c2N1CCC3 | inactive
CNC1(c2ccc(F)cc2)CCCCC1 | inactive
O=C(Nc1ccccc1F)OC1CN2CCC1CC2 (configuration not stated) | inactive
CC(C)(C)c1ccc(S(=O)(=O)N2CC3CC(C2)c2cccc(=O)n2C3)cc1 (configuration not stated) | inactive
